Assay results: PubChem BioAssay (NCI)
Where “and” joins values, the source holds several entries; their conditions need not be identical. Equal values may be shown once. This is part of a sample that, as a whole, favours compounds with a hit. Of some 79,000 tested, about 15% had one in any assay. Calls of active or inactive are those of the source. Rule as the data show it: active = growth inhibition above about 70%; inactive = the rest.

Key:
[1] = NCI Yeast Anticancer Drug Screen. Data for the rad50 strain (AID 155);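 also: 0% = growth of vehicle-only cultures of the same strain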; settings: S. cerevisiae rad50 strain growth inhibition, active compounds read high; at 50.0 µM unless noted
Method in brief: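 Genetically altered yeast (DNA repair pathway); compound treatment; growth inhibition vs vehicle ctrl.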

[2] = NCI Yeast Anticancer Drug Screen. Data for the mec2-1 strain (AID 157); settings: S. cerevisiae mec2-1 strain, active compounds read high; at 50.0 µM unless noted
Method in brief: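 Yeast mec2-1 mutant treated with compound. Readout: growth inhibition vs vehicle controls.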

[3] = NCI Yeast Anticancer Drug Screen. Data for the sgs1 mgt1 strain (AID 161);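 also: 0% = growth of cultures given vehicle only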; settings: S. cerevisiae sgs1 mgt1 strain, active compounds read high; at 50.0 µM unless noted
Method in brief: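 Genetically altered yeast, compound exposure, growth inhibition relative to vehicle.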

[4] = NCI Yeast Anticancer Drug Screen. Data for the cln2 rad14 strain (AID 165);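 also: 0% = growth equal to vehicle treated cultures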; settings: S. cerevisiae cln2 rad14 strain, active compounds read high; at 50.0 µM unless noted
Method in brief: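 cln2 rad14 yeast strain; compound exposure; growth inhibition read vs vehicle controls.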

[5] = NCI Yeast Anticancer Drug Screen. Data for the bub3 strain (AID 167); settings: S. cerevisiae bub3 mutant strain, active compounds read high; at 50.0 µM unless noted
Method in brief: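 Yeast carrying a defined mutation is treated with each compound, and growth is compared with that of vehicle-exposed cells to give inhibition.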

[6] = NCI Yeast Anticancer Drug Screen. Data for the mlh1 rad18 strain (AID 175); settings: S. cerevisiae mlh1 rad18 strain growth inhibition, active compounds read high; at 50.0 µM unless noted
Method in brief: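 Yeast w/ defined DNA-repair lesions; compound exposure; growth vs vehicle controls → % inhibition.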

Measured: growth inhibition

CCCCOC(=O)C1CN2C=CC=NC2=NC1(C(F)(F)F)C(F)(F)F (configuration not stated)
inactive: [1] -16.1% | [2] 27% | [3] 6.6% | [4] 0.95% | [5] 3.35% | [6] -43.1%

O=C(O)COc1ccc(F)cc1F
inactive: [1] -22.5% | [2] -3.05% | [3] 1.65% | [4] -31.4% | [5] 0.95% | [6] -16.4%

CN(Cc1ccccc1Cl)C(=O)Nc1cccc(Cl)c1
active: [2] 78% | [3] 80.7% | [4] 80% | [5] 86.7% | [6] 90.2%
inactive: [1] 61.5%

O=C(O)/C=C(/CC(=O)O)C(=O)O
inactive: [1] -34.9% | [2] -11.3% | [3] -17.2% | [4] 0.35% | [5] -27.8% | [6] -7.45%

O=C(O)/C(=C/c1cccs1)c1ccc(F)cc1
inactive: [1] 19.1% | [2] 12.2% | [3] 15% | [4] 28.9% | [5] -3.2% | [6] 3.75%

Nc1nc(N)c2ncn(Cc3ccccc3)c2n1
inactive: [1] -41.2% | [2] -34.4% | [3] -9.95% | [4] -14.1% | [5] -16.1% | [6] -13.9%

Cc1ccc(NC(=O)C(=O)CC(=O)c2sc(Nc3c(C)cccc3C)nc2C)cc1C
inactive: [1] 13.4% | [2] -9.95% | [3] 1.85% | [4] -27.7% | [5] -23.4% | [6] -2%

CN1CCc2nc[nH]c2C1
inactive: [1] 17.2% | [2] -4.95% | [3] 3.2% | [4] 10.1% | [5] 6.4% | [6] 10.1%

O=C1c2ccccc2CC(c2ccccc2)N1c1ccccc1 (configuration not stated)
inactive: [1] 51.1% | [2] 0.4% | [3] 31.4% | [4] -22.4% | [5] 3.55% | [6] 32.1%

COc1ccc2c(c1)CCN1CCCc3ccccc3C21 (configuration not stated)
inactive: [1] 22.4% | [2] 2.75% | [3] 6.3% | [4] 25.8% | [5] 14.8% | [6] -5.75%

CC(C)OC(=O)/C=C/CCCC1CCCCC1
inactive: [1] -10.5% | [2] 6.15% | [3] 7.95% | [4] 2.35% | [5] 18.7% | [6] -15.2%

COC(=O)NC(=O)c1cn(CCCOC(=O)CCCCCCCCC(=O)OCCCn2cc(C(=O)NC(=O)OC)c(=O)[nH]c2=O)c(=O)[nH]c1=O
inactive: [1] -13.5% | [2] -3.8% | [3] -7.45% | [4] 9.9% | [5] 13.3% | [6] -12.4%

Brc1ccc(SSc2ccc(Br)cc2)cc1
inactive: [1] -12.8% and 3.2% | [2] 13.1% and -10.3% | [3] 3.45% and 5.3% | [4] -18.4% and -5.5% | [5] -3.15% and 9.8% | [6] 18.8% and 2.65%

CCC(C)C(NC(=O)Cc1ccccc1)C(=O)O (configuration not stated)
inactive: [1] 4.55% | [2] -9.45% | [3] -4.1% | [4] -23.2% | [5] 8.95% | [6] 5.75%

CN(C)CC1CCCCCC(CN(C)C)C1=O (configuration not stated)
inactive: [1] -17.9% and 38% | [2] 8.3% and 2.75% | [3] -1.85% and 25.9% | [4] 0.45% and -28.4% | [5] -10.4% and -1.65% | [6] 16.8% and 12.9%

Cc1nc(N(C)C)oc(=O)c1CCc1ccccc1
inactive: [1] -5.8% | [2] 3.8% | [3] -0.9% | [4] 0.2% | [5] 6.9% | [6] 8.9%

O=C(C[n+]1csc2ccccc21)c1ccccc1
inactive: [1] 9% | [2] 15.3% | [3] 17.1% | [4] 20.4% | [5] 30.4% | [6] 3.8%

C=C(C)C(C)OC(=O)Nc1ccccc1 (configuration not stated)
inactive: [1] 12.7% | [2] -3.05% | [3] -16.1% | [4] 7.4% | [5] -3.95% | [6] -37.5%

Nc1c(Cl)ccc2c(Cl)ccnc12
inactive: [1] -1.15% | [2] -9.55% | [3] -7.2% | [4] -21.1% | [5] -9.55% | [6] 7.55%

O=C1C=CC(=O)C(CNc2ccc(C(=O)OCc3ccccc3)cc2)=C1
inactive: [1] 23.6% | [2] 8.75% | [3] -28.9% | [4] -30.6% | [5] -42.9% | [6] -3.1%

CCC(=O)OC(C)COc1ccccc1 (configuration not stated)
inactive: [1] -6.2% | [2] 3.25% | [3] -3.9% | [4] -43.5% | [5] -5.8% | [6] -10.4%

CCCCCOC(=O)c1ccc(C(C)C)cc1
inactive: [1] 10.2% | [2] -6.2% | [3] 5.15% | [4] 8.5% | [5] 0.6% | [6] 5.1%

CN(C)C(=S)S(=O)(=O)c1ccccc1
inactive: [1] 51.5% | [4] 25.2%
active: [2] 75.8% | [3] 81.2% | [5] 85.6% | [6] 91.2%

CN(C)C(=S)Oc1ccc(-c2c(-c3ccccc3)oc3ccc4ccccc4c23)cc1
inactive: [1] 28.2% | [2] -4.05% | [3] 7.95% | [4] 10.8% | [5] -0.1% | [6] 9.4%

N#Cc1ccccc1NC(=O)C(=O)c1c(O)c2ccccc2oc1=O
inactive: [1] -13.8% | [2] -6.8% | [3] -16.1% | [4] -16.9% | [5] -12.2% | [6] -25%

O=c1oc(-c2ccccc2CCl)nc2ccccc12
inactive: [1] 0.95% | [2] -17.1% | [3] 15.8% | [4] 15.3% | [5] -13.8% | [6] -5.9%

CCCCCC[N+](C)(C)C
inactive: [1] 28% | [2] -16.3% | [3] 2.7% | [4] 6.75% | [5] 31.3% | [6] 16.2%

CC(Cl)(c1ccccc1)C1OCCO1 (configuration not stated)
inactive: [1] 1.75% | [2] 19.9% | [3] 8.1% | [4] -20.9% | [5] -5.9% | [6] -1.5%

O=[N+]([O-])/C=C/c1cn(CCCCCCCCCCCCn2cc(/C=C/[N+](=O)[O-])c3ccccc32)c2ccccc12
inactive: [1] -1.5% | [2] -24.6% | [3] -3.9% | [4] 6.45% | [5] -19.4% | [6] -13.6%

CCN(CC)C(=O)C1CCN(CCOc2ccccc2)CC1
inactive: [1] -14.2% | [2] 13.2% | [3] 1.55% | [4] -10% | [5] -0.25% | [6] -26%

CN(C)CCl
inactive: [1] -1.4% | [2] -28.2% | [3] -12.4% | [4] -4.1% | [5] -15.5% | [6] -13.1%

C/C(=N/N)c1ccc2[nH]c3c(C)cc([N+](=O)[O-])c(C)c3c2c1
inactive: [1] 16.9% | [2] -6.9% | [3] -22.9% | [4] 13.7% | [5] 3.65% | [6] 6.35%

Nc1ccc(S(=O)(=O)CCS(=O)(=O)c2ccc(N)cc2)cc1
inactive: [1] 5.65% | [2] -4.5% | [3] 0.55% | [4] -25.1% | [5] 4.45% | [6] 0.8%

COC(=O)[C@@H]1O[C@H]1c1ccccn1
inactive: [1] 7.9% | [2] 1.1% | [3] -7.95% | [4] -5.75% | [5] 8.95% | [6] 0.1%

COC(=O)CCCCC(=O)OC
inactive: [1] 35.9% | [2] -0.3% | [3] 15.1% | [4] -1.9% | [5] -9% | [6] 13.4%

CCOc1ccc(OCC)cc1
inactive: [1] 3.6% | [2] -0.65% | [3] -9.05% | [4] -29.3% | [5] -11.1% | [6] 4.65%

CCC(C)C(O)C(C)C (configuration not stated)
inactive: [1] 11.3% | [2] -18.1% | [3] -15.6% | [4] 13.6% | [5] -4.6% | [6] 21.8%

COc1cccc(N(CN2CC=CC2=O)C(C)=O)c1
inactive: [1] -1.65% | [2] 6.3% | [3] 10.6% | [4] 18.6% | [5] -16.8% | [6] -44.3%

CCOc1c(N=Nc2cccc(Cl)c2)c(C)nn1C(N)=S
inactive: [1] 20.4% | [2] 3.35% | [3] 9.65% | [4] -25.1% | [5] -15.5% | [6] 19.4%

C1=C(N2CCCC2)C(=[N+]2CCCC2)C(N2CCCC2)=C1
inactive: [1] 3.65% | [2] -2.45% | [3] 5.55% | [4] -7.25% | [5] 1.5% | [6] 9.15%

CCN(CC)CCCCCCNc1cc(OC)c(OC)c2c(C)ccnc12
inactive: [1] 23.6% | [2] 18.1% | [3] 5.6% | [4] -14.4% | [5] -1.8% | [6] 28.2%

COc1ccc(NC(=O)CC(=O)n2nc(-c3ccccc3)c(N=Nc3ccccc3C(=O)O)c2-c2ccccc2)cc1
inactive: [1] -28.8% | [2] -13.1% | [3] -2.05% | [4] 2.85% | [5] 2.25% | [6] -13.5%
